Some test systems named below: DU-145 prostate; K-562 leukemia; MALME-3M melanoma; MDA-MB-231 breast; RXF 393 renal; SF-268 CNS; SF-295 CNS; SF-539 CNS; UACC-257 melanoma; M14 melanoma; HCT-15 colon; HT29 colon; SNB-75 CNS; SNB-19 CNS; U251 CNS; PC-3 prostate; SK-MEL-5 melanoma; UACC-62 melanoma; LOX IMVI melanoma; SK-MEL-28 melanoma.
What all share (assay): NCI-60 one-dose screen, 48 h (100 = growth as untreated, 0 = no growth, -100 = all killed)
Holding throughout (details): 10 µM unless noted

Structures are written as SMILES. The panel holds about 83,000 compounds, 20% with a hit somewhere; the sample as a whole holds those more often.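 Testing used 96-well plates and a 48-hour single-concentration exposure. Example: -40 means 40% of the starting cells died.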 A number with no mark means an inactive call. Active and inactive are the calls of the source. Rule for the calls: active = growth percent below 10; inactive = the rest.

Take `COc1ccc2c(c1)c(-c1nn3cc(-c4cccs4)nc3s1)cn2C`: the growth with DU-145 prostate was 89.7%; in the assay on K-562 leukemia, 51%; in the assay on MALME-3M melanoma, 72.1%; in the assay on MDA-MB-231 breast, 54.1%; with RXF 393 renal, 96.3%; in the assay with SF-268 CNS it was 80.3%. Also, the growth was 66.9% in the assay on SF-295 CNS; 81.3% in the assay on SF-539 CNS; 105% in the assay on UACC-257 melanoma; 71.6% in the assay on M14 melanoma; 47.6% in the assay on HCT-15 colon; 52.1% in the assay on HT29 colon. Also, the growth in the assay on SNB-75 CNS was 50.3%; in the assay on SNB-19 CNS, 82.5%; in the assay on U251 CNS it was 65.9%; in the assay on PC-3 prostate, 69.6%; in the assay with SK-MEL-5 melanoma it was 66.7%; with UACC-62 melanoma it was 64.1%. Moreover, the growth in the assay with LOX IMVI melanoma was 54.1%; with SK-MEL-28 melanoma, 97.8%.
As to `CC1Cc2ccccc2N1NC(=O)c1ccc(Cl)c(S(N)(=O)=O)c1` (stereo not given), the growth was 108% in the assay on DU-145 prostate; 103% in the assay on K-562 leukemia; 94.2% with MALME-3M melanoma; 104% in the assay with MDA-MB-231 breast; 108% with RXF 393 renal; 106% in the assay on SF-268 CNS. Further, the growth is 101% in the assay on SF-295 CNS; 105% in the assay with SF-539 CNS; 102% in the assay with UACC-257 melanoma; 98.2% in the assay with M14 melanoma; 106% in the assay with HCT-15 colon; 99.9% in the assay with HT29 colon. Moreover, the growth with SNB-75 CNS is 90.4%; in the assay on SNB-19 CNS, 102%; in the assay with U251 CNS it was 100%; in the assay on PC-3 prostate, 88%; with SK-MEL-5 melanoma, 101%; in the assay with UACC-62 melanoma, 99.4%. Moreover, the growth in the assay on LOX IMVI melanoma was 96.2%; in the assay on SK-MEL-28 melanoma, 104%.
For `Cn1cc(-c2ccc3cc(-c4ccc(CC(=O)Nc5cc(C(C)(C)C)nn5C)cc4)cnc3c2)cn1`, the growth in the assay with DU-145 prostate was 14.8%; in the assay with K-562 leukemia, 13.8%; with MALME-3M melanoma, -9.19% (active); with MDA-MB-231 breast, -15% (active); in the assay on RXF 393 renal, -18.6% (active); in the assay on SF-268 CNS, 17.4%. Besides, the growth was 16.7% in the assay on SF-295 CNS; 15.7% in the assay with SF-539 CNS; 13.1% with UACC-257 melanoma; 11.1% in the assay with M14 melanoma; 5.84% (active) with HCT-15 colon; 22.6% in the assay with HT29 colon. The growth with SNB-75 CNS is 3.79% (active); in the assay on SNB-19 CNS, 29.2%; in the assay on U251 CNS it was 20.1%; in the assay with PC-3 prostate, 3.81% (active); in the assay with SK-MEL-5 melanoma, -35.4% (active); in the assay on UACC-62 melanoma, -16.6% (active). The growth was 14.1% in the assay with LOX IMVI melanoma and 16.7% in the assay with SK-MEL-28 melanoma.
For `COc1cc(C(=O)c2cc(C)c3[nH]c4ccc(C)cc4c3c2C)cc(OC)c1OC`, the growth with DU-145 prostate was 1.16% (active); in the assay with K-562 leukemia it was 11.5%; in the assay on MALME-3M melanoma it was 34.3%; in the assay with MDA-MB-231 breast, 27.6%; in the assay with RXF 393 renal, 36.8%; in the assay with SF-268 CNS, 29.3%. In addition, the growth with SF-295 CNS is 11.7%; in the assay on SF-539 CNS, 0.519% (active); in the assay on UACC-257 melanoma it was 68.8%; in the assay with M14 melanoma, 23.7%; with HCT-15 colon it was 8.81% (active); in the assay with HT29 colon it was 10.6%. In addition, the growth with SNB-75 CNS is 39.7%; with SNB-19 CNS, 52.2%; with U251 CNS, 19.2%; in the assay on PC-3 prostate it was 23.4%; with SK-MEL-5 melanoma it was -42.3% (active); with UACC-62 melanoma, 62.7%. For the same compound, the figures for the growth in the assay with LOX IMVI melanoma and with SK-MEL-28 melanoma were 10.9% and 57.1%, respectively.
`O=c1n(Cc2ccc3ccccc3c2)ccn1Cc1ccc2ccccc2c1`: the growth was 100% in the assay on DU-145 prostate; 106% in the assay with K-562 leukemia; 91.8% in the assay with MALME-3M melanoma; 91.4% in the assay on MDA-MB-231 breast; 96.4% in the assay on RXF 393 renal; 84.7% in the assay on SF-268 CNS. The growth was 94.5% with SF-295 CNS; 87.7% in the assay on SF-539 CNS; 101% with UACC-257 melanoma; 93.3% with M14 melanoma; 91.4% in the assay with HCT-15 colon; 77.1% in the assay with HT29 colon. Besides, the growth is 53.2% with SNB-75 CNS; 87.2% in the assay with SNB-19 CNS; 92.5% in the assay on U251 CNS; 94.4% in the assay with PC-3 prostate; 95.5% with SK-MEL-5 melanoma; 89.8% in the assay with UACC-62 melanoma. The growth in the assay on LOX IMVI melanoma was 91.2%; in the assay on SK-MEL-28 melanoma it was 94.3%.
As for `O=C(N/N=C/c1ccc(Cl)cc1)c1ccc(C(F)(F)F)nc1Nc1cccc(C(F)(F)F)c1`, the growth in the assay on DU-145 prostate is 13.2%; with K-562 leukemia it was 1.81% (active); in the assay on MALME-3M melanoma it was 50.4%; in the assay on MDA-MB-231 breast it was 16%; in the assay with RXF 393 renal it was 42.6%; in the assay with SF-268 CNS, 2.52% (active). The growth in the assay on SF-295 CNS is -22.9% (active); in the assay with SF-539 CNS, 3.47% (active); in the assay with UACC-257 melanoma, 20%; with M14 melanoma it was 42.7%; with HCT-15 colon, -5.13% (active); in the assay on HT29 colon, 16.1%. Moreover, the growth is 61.3% with SNB-75 CNS; 30.4% with SNB-19 CNS; 5.89% (active) in the assay with U251 CNS; 9.4% (active) in the assay with PC-3 prostate; 33.1% in the assay on SK-MEL-5 melanoma; 26.7% in the assay with UACC-62 melanoma. Further, the growth with LOX IMVI melanoma is -13.9% (active); in the assay with SK-MEL-28 melanoma, -2% (active).
In the case of `CCOC(=O)c1[nH]c(C)c(C(=O)OCc2ccccc2C#N)c1C`, the growth in the assay on DU-145 prostate was 87.2%; in the assay with K-562 leukemia, 25.6%; in the assay with MALME-3M melanoma, 66.5%; with MDA-MB-231 breast, 73.9%; in the assay on RXF 393 renal it was 58.3%; with SF-268 CNS, 72.9%. Further, the growth is 75.2% in the assay on SF-295 CNS; 16.2% in the assay on SF-539 CNS; 114% with UACC-257 melanoma; 58.9% with M14 melanoma; 60.8% in the assay on HCT-15 colon; 35.1% in the assay with HT29 colon. Besides, the growth was 0.16% (active) in the assay with SNB-75 CNS; 97.1% in the assay on SNB-19 CNS; 50.9% in the assay on U251 CNS; 80.3% in the assay with PC-3 prostate; 60.3% with SK-MEL-5 melanoma; 73.6% with UACC-62 melanoma. Besides, the figures for the growth in the assay on LOX IMVI melanoma and in the assay on SK-MEL-28 melanoma were 63.1% and 87.1%, respectively.

Source of the values: PubChem BioAssay (NCI).
